Assay outcomes: PubChem BioAssay, National Center for Advancing Translational Sciences (NCATS)
An excerpt weighted towards active compounds, which were near 1.8% of everything screened.
Vif-APOBEC3F blk = Vif-A3F binding inhibition | HeLa A3F-eYFP + Vif (tagged APOBEC3F with the HIV-1 protein that degrades it), YFP fluorescence increase | Potency, µM (highest dose often 46.1 µM), inactives show at the top dose activity, negative = active | 390,000 tested, 0.2% active | AID 602313; note: % of control where 0% means no effect; nearly all actives have a fitted effect of over 65% in size
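HeLa cells stably expressing A3F-eYFP plus Vif, plated and incubated overnight at 37 deg C, then exposed to compounds overnight at 37 deg C. Blocked degradation read as raised yellow fluorescence (Ex 488/Em 500-530).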
VDR inh = inhibitors of human vitamin D receptor; VDR-SRC2-3 peptide fluorescence polarization, 2 h; Potency, µM, for inactives: max response, negative = inhibition, usual class: inhibitors; 400,000 tested, 0.93% active; P11473; note: % is set by controls: 0 for no effect and ±100 for the full control effect
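Compounds are added to VDR with labelled SRC2-3 coactivator peptide and held 2 h at room temperature. Inhibition of the VDR–peptide interaction is then read as a change in fluorescence polarization.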
Vif-APOBEC3G blk = Vif-A3G binding inhibition | Q9HC16 | HeLa A3G-eYFP + Vif (tagged APOBEC3G with the HIV-1 protein that degrades it), YFP fluorescence, overnight | Potency, µM (highest dose often 46.1 µM), for the others: at the top dose activity, negative = active, usual class: inhibitors | 410,000 tested, 0.076% active | AID 602310; note: % is set by controls: 0 for no effect and ±100 for the full control effect; nearly all actives have a fitted effect of over 60% in size
Target sequence (Q9HC16 whole entry, looked up): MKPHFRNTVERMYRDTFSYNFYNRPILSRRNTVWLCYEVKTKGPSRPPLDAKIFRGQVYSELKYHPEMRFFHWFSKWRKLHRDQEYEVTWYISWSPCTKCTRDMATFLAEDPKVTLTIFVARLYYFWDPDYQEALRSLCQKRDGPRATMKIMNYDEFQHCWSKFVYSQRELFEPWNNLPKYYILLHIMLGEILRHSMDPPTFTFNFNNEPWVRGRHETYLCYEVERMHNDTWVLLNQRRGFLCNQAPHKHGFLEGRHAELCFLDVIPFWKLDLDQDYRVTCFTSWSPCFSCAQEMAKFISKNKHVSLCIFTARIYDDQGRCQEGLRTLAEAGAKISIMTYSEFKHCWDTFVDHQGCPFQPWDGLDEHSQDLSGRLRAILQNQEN
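Read-out is eYFP fluorescence (Ex 488/Em 500-530) from Vif-expressing HeLa A3G-eYFP cells; more signal means A3G escaped Vif-mediated degradation. Cells plated overnight, compound pinned in, incubated overnight at 37 deg C.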
rTrxR1 inhibitor = rat TrxR1 inhibition | Potency, µM (top dose mostly 114 µM), without a hit: top-dose activity change, negative = inhibition, hits mostly inhibitors | 390,000 tested, 1% active | O89049 | recombinant rTrxR1, NADPH fluorescence consumption, selenite substrate | AID 588453; note: % is set by controls: 0 for no effect and ±100 for the full control effect; nearly all actives have a fitted effect of over 65% in size
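Rat TrxR1 (90 nM in the dispensed reagent) was pre-reduced with 400 uM NADPH for 5 min at room temperature, then incubated with compound for 15 min. After 400 uM selenite was added, NADPH fluorescence (Ex 340/Em 450 nm) was followed for 8 min.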
TrxR1 substrate = rat thioredoxin reductase 1 substrate activity | O89049 | purified TrxR1 substrate turnover, NADPH consumption readout | Potency, µM (top dose mostly 114 µM), for the others: at the top dose activity change, negative = substrate turnover | 390,000 tested, 0.01% active | AID 588456; note: % is set by controls: 0 for no effect and ±100 for the full control effect; nearly all actives have a fitted effect of over 50% in size
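Rat TrxR1, dispensed at 90 nM, was prereduced with 400 uM NADPH (final) for 5 min at ~22 deg C, then incubated with compound 15 min before 400 uM selenite. A first-read NADPH fluorescence drop versus no-compound background flagged substrates.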
Numbers without * were called inactive; ? = inconclusive; . = not tested or not shown; [ ] = dose if it differs, or a comment. Calls come from the whole dose curve; as a rule, active = well fitted curve in the direction sought with a large enough effect; inconclusive = small, poorly fitted or top-dose-only effect, or another doubt; inactive = no such curve, though single readings can be large; an effect the other way counts as inactive or inconclusive. Potency is the fitted concentration of half-maximal effect.

SMILES	Vif-APOBEC3F blk	VDR inh	Vif-APOBEC3G blk	rTrxR1 inhibitor	TrxR1 substrate
COc1cccc(C(=O)Nc2sc3c(c2C#N)CCN(C(C)=O)C3)c1	-6%	79µM*	?	-14%	-8%
O=C(Nc1nc(=O)c2ccccc2s1)c1ccc(Cl)cc1	-2%	-15%	1%	29%[57.1 µM]	-9%
Cc1ccc(-c2nc3cnccn3c2Nc2ccc(C(C)C)cc2)o1	.	?	.	13µM*	5%
O=C(c1ccc(Cl)c(S(=O)(=O)N2CCCC2)c1)N1CCN(c2ccccc2)CC1	7%	32µM*	-4%	21%[57.1 µM]	3%
CC(=O)c1cccc(-n2c(CCC(=O)O)ccc2-c2ccccc2)c1	?	-9%	0%	50µM*	2%
CCOC(=O)N1C(=O)[C@](c2ccc(Cl)cc2)(C(C)C)N1C(=O)OCC	3%	-24%	-29%	45µM*	-7%
NC1CCc2ccccc21 (centres undefined)	.	.	6%	-4%	6%
O=C(NC(=S)Nc1ccc(S(=O)(=O)Nc2nccs2)cc1)c1ccccc1	-7%	-7%	-5%	40µM*	-14%
COc1ccc(NC(=S)Nc2ccccc2)cc1	5%	-24%	-1%	-7%	3%[11.4 µM]
CCOc1cc(C2c3c(n[nH]c3C)C(=O)N2c2ccc(Br)cc2)ccc1O (centres undefined)	.	-4%	-2%	?	5%
COc1ccccc1NC(=O)Cn1cnc2sc(C(=O)Nc3cc(OC)c(OC)c(OC)c3)c(C)c2c1=O	-11%	7%	-1%	3%	-8%
COC(=O)N1C(=O)[C@](Cc2ccccc2)(c2ccccc2)N1C(=O)OC	5%	89µM*	?	4µM*	-4%
COc1ccc(NC(=O)CC2Sc3ncnn3C2=O)cc1 (centres undefined)	1%	-19%	-2%	1.6µM*	11%[57.1 µM]
O=S(=O)(Nc1cccc2ccccc12)c1ccc2ccccc2c1	.	?	-18%	6%	5%[0.457 µM]
c1ccc(CNc2cc(-c3ccoc3)ncn2)cc1	.	13µM*	.	.	.
O=C(c1ccccc1)C(c1ccccc1)[n+]1csc2ccccc21 (centres undefined)	.	.	4%	1%	7%
CN(C)c1ccc(N=Cc2ccnc3ccccc23)cc1	.	.	-26%	-1%	-6%[0.0914 µM]
O=C(CCl)N1c2ccccc2SCC1c1ccccc1 (centres undefined)	2%	?	?	1.3µM*	7%
CCOc1ccccc1-n1c(CN2CCN(C(=O)c3ccco3)CC2)nc2ccccc2c1=O	-10%	-16%	-2%	20µM*	10%
c1ccc(Cc2nnc3sc(-c4cccs4)nn23)cc1	0%	?	0%	-7%	5%
COCCNC(=O)CS(=O)Cc1nc(-c2ccccc2C)oc1C (centres undefined)	-10%	-19%	-3%	16µM*	7%
NS(=O)(=O)c1ccc(NC(=S)NC(=O)c2cccs2)cc1	1%	-24%	-6%	11µM*	-1%
Nc1cccc(/C=C2\C=Cc3ccccc32)c1	.	.	0%	0%	1%
COc1cccc(-c2cncnc2Nc2ccccc2)c1	.	40µM*	.	.	.
COC(C/C=C\[C@@H](O)[C@@H](C)OCc1ccccc1)OC	12%	13%	1%	14%	6%[57.1 µM]
SMILES	Vif-APOBEC3F blk	VDR inh	Vif-APOBEC3G blk	rTrxR1 inhibitor	TrxR1 substrate
Cc1cc(N2CCCC2)ccc1/C=C1\NC(=S)N(C)C1=O	6.3µM*	?	?	?	-15%
COc1ccc(S(=O)(=O)N2CCCN(CC(=O)Nc3ccc(OC)c(Cl)c3)CC2)cc1	.	6%	0%	50µM*	5%
Cc1ccc(C(=O)N/C(=C/c2ccc(C(C)C)cc2)C(=O)NCCCN2CCOCC2)cc1	9%	-8%	0%	20%	3%
Cc1ccc(S(=O)(=O)N(C)CCN(C)c2nc(-c3cccs3)nc3ccccc23)cc1	.	-20%	.	29%	7%
CC1(C)CC(=O)C2=C(C1)NC(Nc1nc3ccccc3o1)=NC2c1cccc(F)c1 (centres undefined)	.	-12%	0%	9%	6%
O[C@@H]1CCN2Cc3ccccc3N=C12	.	3.5µM*	.	.	.
N#CCCn1c(=O)c(-c2ccc(Cl)cc2)nc2cnc(N3CCNCC3)nc21	.	-2%	.	.	.
CN1C(=O)/C(=C/c2ccccc2OCc2cccc(F)c2)NC1=S	-1%	-5%	0%	30%[57.1 µM]	8%[57.1 µM]
O=C1/C(=C/c2ccccc2)CCc2ccc(Cl)nc21	2%	50µM*	?	21%[11.4 µM]	5%[11.4 µM]
COc1ccc(-c2nc(N3CCN(S(=O)(=O)c4ccc(F)cc4)CC3)c3ccccc3n2)cc1	.	-22%	1%	18%	-4%[0.457 µM]
CCOC(=O)c1ccc(Nc2nc3ccccc3nc2NS(=O)(=O)c2ccc(Cl)cc2)cc1	7.1µM*	-23%	-27%	-4%	42%
O=C1N/C(=N/Nc2ccccc2)S/C1=C\c1ccccc1	6%	45µM*	-6%	-30%	-16%
CCOC(=O)COc1ccc2ccccc2c1/C=C/[N+](=O)[O-]	-3%	25µM*	-14%	7.1µM*	-6%
O=C1ON=C(c2ccccc2)/C1=C\c1ccco1	-5%	?	-5%	-6%	2%
Cc1ccc(-c2cc(C(=O)NCCCN3CCOCC3)no2)cc1	1%	-6%	-1%	2%	13%
CCOc1cc(C=C(C#N)C#N)ccc1Oc1ccc([N+](=O)[O-])cn1	-16%	?	4%	10µM*	-8%
Cc1nc([N+](=O)[O-])c(Br)n1CC(=O)c1ccc(Cl)cc1	-1%	?	-26%	2.5µM*	11%[57.1 µM]
Cc1cc(C)c2c(=O)n(CC(=O)Nc3cccc(Cl)c3C)sc2n1	0%	18µM*	-15%	-12%	3%
O=C(Nc1ccc(Cl)cn1)c1cccc(S(=O)(=O)N2CCCCCC2)c1	0%	.	20µM*	.	.
CNC1(c2nnnn2-c2ccccc2C)CCOC(C)(C)C1 (centres undefined)	-2%	22µM*	1%	23%	3%
COC(=O)c1ccc(NC(=O)c2nc(SCc3ccccc3F)ncc2Cl)cc1	.	.	2%	8%[0.0914 µM]	7%[0.0914 µM]
Cc1ccc2c(c1)N(C(=O)N1CCC(C(=O)NCCC3=CCCCC3)CC1)CC(C)O2 (centres undefined)	2%	18%	1%	13%	-3%
S=C(Nc1ccc(Br)cc1Cl)Nn1cnnc1	9%	?	2%	?	-24%
COc1cc(/C=C2/SC(=S)N(Cc3ccccc3)C2=O)ccc1O	?	-2%	?	18%	-3%
O=C(C[N+]12CN3CN(CN(C3)C1)C2)c1ccc(I)cc1	.	.	-8%	-23%	2%
O=S(=O)(Cc1ccccc1)c1nnnn1-c1ccccc1	.	35µM*	.	.	.
COc1ccc(-c2oc3ccccc3c2C(=O)Oc2ccccc2)cc1	0%	9%	-6%	16µM*	203%[57.1 µM]
